Most compounds without a hit are left out; they make up all but 8% or so of the library.
FMDV inh = antivirals against foot and mouth disease virus | FMDV antiviral cell-based qHTS | Potency, µM (top dose mostly 57.9 µM), for inactives: at the highest dose activity change, negative = inhibition, actives largely listed as inhibitors | hit rate 1.2% among 410,000 | AID 1159524; calls by dose curve; tested in HEK293T cells; also: read-out not given here; potency is read from the fitted curve at half-maximal effect; % is scaled to controls: 0 for no effect and ±100 for the full control effect; nearly all actives have a fitted effect of over 45% in size
HCMV antiviral = inhibitors of human cytomegalovirus; HFF cells, HCMV-luciferase reporter, 72 h; active compounds read low; activity change, negative = inhibition, % at 57.5 µM; hit rate 4.5% among 410,000; in the data active = activity change below about -60%; inconclusive = no clear call, values can overlap the other calls; inactive = above about -39%; also: % is scaled to controls: 0 for no effect and ±100 for the full control effect
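HFF cells seeded 16 h at 37C, treated with compounds, infected with luciferase-reporter HCMV at MOI 1 PFU/cell; luciferase read at 72 h post infection, normalized to buffer-only and Salinomycin controls.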
Marburg entry inh = blocks Marburg virus binding to or entry into cells. Marburg virus pseudotyped entry inhibition, cell reporter. Potency, µM (highest dose often 37.8 µM), inactives show at the highest dose activity change, negative = inhibition, most hits filed as inhibitors. hit rate 1.8% among 300,000. AID 540276; calls by dose curve; tested in HEK293 cells; also: potency is read from the fitted curve at half-maximal effect; % is scaled to controls: 0 for no effect and ±100 for the full control effect
SARS PLP yeast = SARS-CoV PLP inhibition in yeast; S. cerevisiae expressing SARS-CoV PLpro, growth rescue; Potency, µM (top dose mostly 32.9 µM), for the others: top-dose activity, positive = growth rescue, hits mostly activators; AID 485353; hit rate 0.19% among 330,000; calls by dose curve; also: potency is read from the fitted curve at half-maximal effect; 0% is about no effect; nearly all actives have a fitted effect of over 55% in size
HCV inh = HCV inhibition; Huh7.5.1 HCVcc-Cre infection, luciferase reporter, 44 h; Potency, µM (series often up to 41.8 µM), for the others: at the highest dose activity change, negative = inhibition, usual class: inhibitors; hit rate 3.4% among 340,000; active = well fitted inhibition curve with a large enough effect; inconclusive = small, poorly fitted or top-dose-only effect, or another doubt; inactive = no such curve, though single readings can be large or run the other way; also: potency is read from the fitted curve at half-maximal effect; % is scaled to controls: 0 for no effect and ±100 for the full control effect
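Seed cells (1,000/well) for 4 h; treat with compound and infect with HCVcc-Cre, moi about 0.5. Incubate 44 h, then detect luciferase activity.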
Lassa entry inh = blocks Lassa virus binding to or entry into cells | Lassa virus pseudotype entry inhibition, cell reporter | Potency, µM (top dose mostly 37.9 µM), for the others: at the top dose activity change, negative = inhibition, hits mostly inhibitors | hit rate 1.2% among 300,000 | AID 540256; calls by dose curve; tested in HEK293 cells; also: potency is read from the fitted curve at half-maximal effect; % is scaled to controls: 0 for no effect and ±100 for the full control effect; nearly all actives have a fitted effect of over 50% in size
* hit, by the source's call; ? = inconclusive; / = no result given; + = active, no number; [ ] = another dose, or the depositor's remark.

SMILES	FMDV inh	HCMV antiviral	Marburg entry inh	SARS PLP yeast	HCV inh	Lassa entry inh
CCC(c1nnnn1CS(=O)(=O)c1ccc(C)cc1)N1CCN(c2nc3ccccc3s2)CC1 (stereo unspecified)	/	-64*	8.2µM*	7%	?	?
c1ccc2c(c1)CC/C2=N/Nc1nc2ccccc2[nH]1	-35%	-112*	?	-2%	?	?
CC(C)C(NC(=O)c1ccccc1F)C(=O)NCC(c1ccco1)N1CCCCC1 (stereo unspecified)	2%	-64*	?	10%	0%	10%
Cc1ccc(C(=O)C2C(=O)C3CCC2C3)cc1 (stereo unspecified)	/	-73*	/	/	/	/
COc1cccc(CNC(=O)C2CCN(S(=O)(=O)c3cn(C)cn3)CC2)c1	-5%	-16	/	/	/	-2%[46.1 µM]
CN(C)C(=O)OC1CNC(C#Cc2cc3ncnc(Nc4ccc(OCc5cccc(F)c5)c(Cl)c4)c3s2)C1 (stereo unspecified)	/	/	/	/	/	5µM*
CC(C)C/C=C1\CCc2c([nH]c3ccccc23)C1=O	22%	42	11%[46.1 µM]	-2%	-15%	0%[46.1 µM]
Cc1ccc(NC(=O)CN2C(=O)C(c3ccccc3)=NC2(C)C)cc1C	-12%	39	0%[46.1 µM]	/	/	17%[46.1 µM]
C=COCCNC(=O)Nc1ccc(Cl)c(Cl)c1	/	-60*	8%	-29%	10µM*	13%
CC(/C=N/NC(=O)c1cc(C(C)(C)C)[nH]n1)=C\c1ccccc1	-22%	2	?	-1%	14µM*	?
COc1ccc(NC(=O)CCSc2ccc(C)cc2)cc1S(=O)(=O)Nc1ccccc1Cl	-7%	-33	?	5%	?	13µM*
CCCN1C(=O)C(NC(=O)c2ccccc2OC)(C(F)(F)F)C(C(=O)OC)=C1C (stereo unspecified)	-17%	-3	?	/	/	-7%[46.1 µM]
O=C(c1ccc(CS(=O)(=O)c2c(Cl)cccc2Cl)o1)N1CCN(c2ccccn2)CC1	?	-66*	/	-1%	-13%	/
COc1ccc(Cl)cc1C(=O)CSc1nnnn1C1CCCCC1	-24%	-62*	?	-9%	?	-10%
Cc1c(O)ccc(/C(Cc2ccc3ccccc3n2)=N\O)c1O	15%	2	-2%	-2%	11µM*	?
CCN(CC)C(=O)Cn1c(SCCOc2ccc(Cl)cc2)nc2ccccc21	-17%	-6	8%[46.1 µM]	/	/	-7%[46.1 µM]
Cc1cccc(NC(=O)c2ccc(N(C)C3CCCCC3)c([N+](=O)[O-])c2)n1	?	?	?	-12%	14µM*	?
C=CCc1ccccc1OCC(O)CN(C(C)C)C(C)C (stereo unspecified)	-15%	10	6.3µM*	-2%	-12%	?
COc1ccc(/C=N/n2c(SC)nnc(C(C)(C)C)c2=O)c(OC)c1	-21%	10	-6%	10%	3%	6.3µM*
O=C(Nc1ccc(NC(=O)C2CCCCC2)nc1)c1ccccn1	-2%	60	?	-1%	-28%	?
CCn1cc([N+](=O)[O-])c(C(=O)N2N=C(c3ccc4ccccc4c3)CC2c2ccccc2O)n1 (stereo unspecified)	-13%	82	?	3%	10µM*	5%
CC(C)=NNc1nc2sc3c(c2c(=O)[nH]1)CC(C)(C)OC3	22%	?	-4%	-17%	-22%	7.1µM*
COC(=O)[C@@H]1CCCN1Cc1ccc2c(c1)CN(Cc1cccn1-c1ccc(Cl)cn1)CCO2	-2%	/	/	/	/	/
CCOC1=CC(=O)N(CCN)C1	/	-5	/	/	/	/
CCS(=O)(=O)N1CCN=C1SCc1cccc(F)c1	-23%	-60*	/	-2%	30%	/
SMILES	FMDV inh	HCMV antiviral	Marburg entry inh	SARS PLP yeast	HCV inh	Lassa entry inh
Cc1cc(NC(=O)c2cc(-c3ccc(Cl)c(Cl)c3)on2)n(-c2ccccc2)n1	3%	6	-4%[46.1 µM]	/	/	8%[46.1 µM]
CCCCCCCCOC(=O)c1cc([N+](=O)[O-])c(Sc2ncnc3nc[nH]c23)c([N+](=O)[O-])c1	?	?	?	/	10%	11µM*
O=C(Nc1cccc(-c2nc3cc(Cl)ccc3o2)c1)c1cc([N+](=O)[O-])ccc1N1CCOCC1	7%	-63*	6%[46.1 µM]	/	/	-3%[46.1 µM]
Cn1nnnc1Sc1ncnc2scc(-c3ccc(Br)cc3)c12	18µM*	-98*	/	4%	/	/
O=C1OC(c2ccccc2)(c2ccc(O)cc2)c2ccccc21 (stereo unspecified)	-12%	-1	?	/	?	-11%[46.1 µM]
COCCN1C(=O)COc2ccccc2C1C(=O)Nc1ccc2c(c1)OCCO2 (stereo unspecified)	-14%	2	/	/	/	/
CC(=O)C1CCC2(O)C3CCC4=CC(=O)CCC4(C)C3CCC12C (stereo unspecified)	-20%	-6	18%	/	1%	-2%[46.1 µM]
O=C(CCCn1c(=O)[nH]c2ccc(Br)cc2c1=O)N1CCN(c2cccc(Cl)c2)CC1	-1%	-100*	?	/	/	-25%[46.1 µM]
NS(=O)(=O)c1ccc(NC(NC(=O)c2cccnc2)C(Cl)(Cl)Cl)cc1 (stereo unspecified)	-17%	5	/	-14%	-1%	/
Cc1noc(C)c1C(=O)N1CCC[C@@]2(CCN(Cc3nccs3)C2)C1	-5%	/	/	/	/	/
CC1=C(C(=O)Nc2ccc(C)cc2)C(c2ccco2)NC(=O)N1 (stereo unspecified)	-21%	-8	15%	8%	20%	-11%
O=C(C/C=N\OCc1ccc([N+](=O)[O-])cc1)Nc1ccc(Br)cc1	-18%	-66*	-9%	-1%	-18%	-3%[46.1 µM]
O=C(CCCN1C(=O)/C(=C\c2cccs2)SC1=S)Nc1ccccn1	4%	-97*	-11%[46.1 µM]	-4%	25µM*	-28%
CCOc1ccc(CN2CCN(C(=O)c3cccc4ccccc34)CC2)cc1	?	?	/	-1%	7.1µM*	/
COCC(=O)Nc1cc(C(=O)N2CCSCC2)cc2nc(-c3ccccc3)n(C)c12	-26%	/	/	/	/	/
COc1ccc2c(c1)CC(C(=O)Nc1c(C)cc(C)cc1C)CO2 (stereo unspecified)	-1%	-7	/	/	/	-6%[46.1 µM]
Cc1ccc(NC(=O)Nc2nnc(CSCCOc3ccc(Cl)cc3)s2)cc1	0%	-35	7%	12%	10%	5%
CCOc1ccc(-n2nc3ccc(NC(=O)Cc4ccccc4)cc3n2)cc1	22µM*	-107*	/	/	/	-7%[46.1 µM]
Cn1c(=O)c2c(nc(NCCc3ccccc3)n2CC(=O)NCCc2ccccc2)n(C)c1=O	-25%	75	10%	-5%	-12%	-9%
CCOC(=O)c1c(C)oc2ncnc(N3CCN(c4ccccc4)CC3)c12	28µM*	-24	/	/	/	-25%[46.1 µM]

Source: PubChem BioAssay (National Center for Advancing Translational Sciences (NCATS))
